# Shown are actives, neighbours in structure and some others; about 19% of the full set was active somewhere.
# HT1080 IDH1KD tx: toxicity to HT-1080 IDH1 knockdown cells (counter line); HT-1080 IDH1 knockdown viability, ATP luminescence, 48 h; Potency, µM (titrated, usually from 46.1 µM), for inactives: at the top dose activity, negative = toxicity, actives largely listed as cytotoxic; actives 2% (n = 360,000); AID 686971;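 also: potency is read from the fitted curve at half-maximal effect; 0% = DMSO wells and -100% = cell-free medium wells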
#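 Knockdown cells (IDH1KD HT-1080) received compounds 2 h after plating at 750 cells/well and were kept 48 h at 37 °C in 5% FBS RPMI. A CellTiter-Glo luminescence read gave % activity for curve fitting.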
# IL1B secr inh: inflammasome signaling inhibition, IL-1 beta readout; AID 743279; activity change, % at 57.5 µM; actives 4.7% (n = 360,000); THP-1 LPS/ATP IL-1B secretion, AlphaLISA, 16 h; hits give low values; in the data active = activity change below about -50%; inconclusive = mostly about -30% to -49%
#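 Secreted IL-1B measured by AlphaLISA bead assay after 16 h compound exposure of THP-1 cells; compounds (final up to 57.5 uM) added 1 h before LPS (250 ng/mL) and ATP (1.25 mM) stimulation; lower signal means less secretion.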
# TDP1 cell CPT: DT40-hTDP1 cell growth loss with CPT. Potency, µM (titrated, usually from 46.2 µM), for inactives: at the highest dose activity change, negative = growth inhibition, usual class: inhibitors. actives 12% (n = 420,000). AID 686979. chicken DT40 Tdp1-/-;hTDP1 cells + 20 nM CPT, ATP luminescence, 48 h; also: potency is read from the fitted curve at half-maximal effect; nearly all actives have a fitted effect of over 55% in size
#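 Chicken DT40 Tdp1-/- cells complemented with human TDP1, 400 cells/well, exposed to compounds plus 20 nM camptothecin for at least 48 h at 37 C; viability read as ATP content by CellTiter-Glo luminescence.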
# ELG1 DNA repair: inhibitors of ELG1-dependent DNA repair in HEK293T cells | HEK293T ELG1-luciferase reporter, luminescence, 16 h; DNA damage induced by 5-fluorouridine | Potency, µM (highest dose often 46.1 µM), for inactives: at the top dose activity change, negative = inhibition, usual class: inhibitors | actives 2.3% (n = 330,000) | AID 504467; also: potency is read from the fitted curve at half-maximal effect; nearly all actives have a fitted effect of over 55% in size
#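 Cells (2,000 per well) received 5-fluorouridine plus test compound or DMSO and were incubated 16 hr at 37 °C, 5% CO2. Luciferase activity was read by luminescence 30 min after ONE-Glo addition; signal suppression marked inhibition of damage-induced ELG1 function.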
# DT40 TDP1 no CPT: qHTS for Inhibitors of human tyrosyl-DNA phosphodiesterase 1 (TDP1): qHTS in cells in absence of CPT | DT40 Tdp1-/- hTDP1 cells, no CPT, ATP luminescence, 48 h | Potency, µM (top dose mostly 46.2 µM), without a hit: at the highest dose activity change, negative = growth inhibition, most hits filed as inhibitors | actives 15% (n = 420,000); also: potency is read from the fitted curve at half-maximal effect; nearly all actives have a fitted effect of over 55% in size
#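 Compound effects on proliferation are scored in DT40 Tdp1-/-;hTDP1 cells in the absence of CPT. ATP levels (CellTiter-Glo luminescence) are recorded after a ≥48 hr, 37 °C incubation.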
# HT1080-NT tox: kills 2HG-producing HT-1080-NT fibrosarcoma cells | HT-1080-NT fibrosarcoma viability, CellTiter-Glo ATP luminescence, 48 h | Potency, µM (highest dose often 46.1 µM), for inactives: at the highest dose activity, negative = less viability, hits mostly cytotoxic | actives 1.6% (n = 360,000) | AID 686970;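 also: NT is the 2HG producing partner of a matched IDH1 knockdown line; potency is read from the fitted curve at half-maximal effect; 0% = DMSO-treated cells and -100% = media-only wells without cells; nearly all actives have a fitted effect of over 55% in size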
#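 Viability of the 2HG-overproducing fibrosarcoma line after 48 hours of compound exposure at 37 degrees C was determined by luminescence with CellTiter-Glo, and concentration-effect curves were then fitted and categorized.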
# An asterisk follows results filed as active; ? = inconclusive; . = not tested or not shown; [ ] = remark or other dose. Unless noted, calls follow the shape of the dose curve; as a rule, active = well fitted curve in the direction sought with a large enough effect; inconclusive = small, poorly fitted or top-dose-only effect, or another doubt; inactive = no such curve, though single readings can be large; an effect the other way counts as inactive or inconclusive. Unless noted, % is scaled to controls: 0 for no effect and ±100 for the full control effect.
SMILES,HT1080 IDH1KD tx,IL1B secr inh,TDP1 cell CPT,ELG1 DNA repair,DT40 TDP1 no CPT,HT1080-NT tox
CC(OC(=O)C1CC(=O)N(Cc2ccccc2)C1)C(=O)Nc1cccc(C#N)c1 (stereo unspecified),15%,4,-15%,-2%,0%,4%
CCOC(=O)CCCN(c1[nH]c(C)c(C)c1C#N)S(=O)(=O)c1ccc(C)cc1,-1%,-13,-8%,.,?,-3%
CCOc1ccc2nc(SC3CC(=O)N(c4ccc(C)cc4)C3=O)sc2c1 (stereo unspecified),?,15,4.6µM*,?,4.6µM*,-3%
CSc1ccccc1NC(=O)CN(C)CC(=O)Nc1ccccc1C(F)(F)F,6%,29,-17%,?,-22%,9%
Nc1ncnc2c1ncn2[C@@H]1O[C@H](CNS(=O)(=O)c2cc3ccccc3s2)[C@@H](O)[C@H]1O,2%,21,?,?,?,5%
CCCCCCn1c(N2CCCC2)nc2c1c(=O)n(C)c(=O)n2C,-11%,-3,?,?,18µM*,-8%
COc1cccc(Cn2c(=O)c(-c3cccc(C#N)c3)nc3cnc(Nc4ccccc4)nc32)c1,.,.,1%,.,0%,.
COc1cc(C(=O)NCCc2c[nH]c3ccccc23)ccc1OCc1c(C)noc1C,-11%,-77*,?,?,18µM*,-18%
CC(C)(C)Nc1nc(C(N)=O)nc(N2CCOCC2)n1,-8%,-9,?,18%,?,-6%
O=C(Nc1nccs1)c1ncc(Cl)c(Cl)c1Cl,-25%,-56*,21µM*,?,15µM*,?
CSc1ccc(CN(C)C(=O)C(Cc2ccccc2)NC(=O)c2ccccc2)cc1 (stereo unspecified),-2%,8,?,?,?,-2%
Nc1sccc1C(=O)NCCN1CCOCC1,13%,32,10%,.,-16%,14%
COc1ccc(OC)c(CN2CCCC(n3cc(C(=O)N4CCCCC4)nn3)C2)c1 (stereo unspecified),.,.,0%,.,-18%,.
CC(=O)c1c(C)[nH]c(C(=O)OCc2cccc(Cl)c2)c1C,-27%,21,?,-16%,?,-20%
O=C(NCCN1CCOCC1)c1cc([N+](=O)[O-])cc([N+](=O)[O-])c1,11%,22,6%,-20%,6%,16%
O=C(NC1CCCCC1)c1ccc(S(=O)(=O)c2ccccc2Cl)c([N+](=O)[O-])c1,.,.,.,5.8µM*,.,.
O=C(Nc1ccc(F)cc1)C(CCc1ccccc1)N1CCN(Cc2c(F)cccc2Cl)CC1 (stereo unspecified),-19%,18,?,.,?,-2%
CN1CCN(c2ccc(CNC(=O)C3Cc4c(-c5ccccc5)ccnc4O3)cc2)CC1 (stereo unspecified),?,-24,?,.,?,-24%
COc1cc2c(NC3CCN(C)CC3)nc(N3CCCN(C)CC3)nc2cc1OCC1CCCNC1 (stereo unspecified),.,.,-16%,.,0%,.
COc1ccc(C(=O)N(c2ccc(C)cc2)S(=O)(=O)c2ccc(C)cc2)cc1,.,.,18µM*,.,23µM*,.
Cn1c(=O)c(C(=O)CCl)c(N)n(Cc2ccccc2)c1=O,-19%,-95*,4.1µM*,?,4.6µM*,-6%
Cc1nc2c(-c3ccc(F)cc3)c(C)nn2c(C)c1CCC(=O)NCc1ccc(Cl)cc1,.,.,-10%,.,-30%,.
Cc1nn(C)c2c1c(-c1ccccc1)cc(=O)n2Cc1ccc(F)cc1Cl,.,.,-25%,.,?,.
O=[N+]([O-])c1cccc(-c2csc(Nc3ccccc3)n2)c1,?,-105*,?,?,29µM*,?
Cc1ccc(CNC(=O)c2cc(-c3ccccc3)nn2CC2CC(c3cccc([N+](=O)[O-])c3)=NO2)cc1 (stereo unspecified),4%,-12,-28%,.,?,3%
SMILES,HT1080 IDH1KD tx,IL1B secr inh,TDP1 cell CPT,ELG1 DNA repair,DT40 TDP1 no CPT,HT1080-NT tox
O=C(NCc1cccc(F)c1)c1cccc(NC(=O)c2nsc3ccccc23)c1,.,.,23µM*,.,23µM*,.
COCC(C)n1c(SCc2cc(C(=O)OC)c(C)o2)nc2ccccc2c1=O (stereo unspecified),-13%,-13,4.1µM*,?,5.8µM*,-19%
Cc1ccc(CC(=O)N2CCN(c3ccc([N+](=O)[O-])cc3)CC2)cc1,?,.,?,-22%,7.3µM*,-24%
CC(=O)N1N=C(c2ccco2)CC1c1ccc(C)cc1 (stereo unspecified),2%,5,9%,21%,?,-2%
COc1ccc(NC(=O)CN(c2ccccc2F)S(=O)(=O)c2ccc(C)cc2)c(OC)c1,-13%,51,16µM*,?,15µM*,?
Cc1nnn(C23CC4CC(CC(CC(=O)Nc5ccc(C)c(Cl)c5)(C4)C2)C3)n1,-13%,-5,?,?,?,-4%
CCCc1cc(=O)oc2cc(OCC(=O)Nc3ccccn3)ccc12,-2%,-4,-16%,?,?,-2%
CCOC(=S)SSC(=S)OCC,.,.,7%,.,-13%,.
Cc1ccc2[nH]c3c(=O)n(CC(=O)N(C)c4cc(Cl)ccc4C)ncc3c2c1,.,.,18µM*,.,15µM*,.
Cn1c(-c2ccccc2)c(Sc2ccccc2)c2cc(-c3ccc4cc[nH]c4c3)ccc21,4%,35,?,.,23µM*,14%
O=C(C=Cc1cccc(Cl)c1)c1ccccc1,?,?,15µM*,.,23µM*,?
CCOC(=O)c1c(C)[nH]c(-c2csc(N)n2)c1C,4.6µM*,42,-17%,13%,?,6.5µM*

# Screens (PubChem BioAssay)
